In the library only some 5.5% were active in any assay of this set; here they are far more common.
CtBP-E1A inh: inhibitors of CtBP/E1A interaction; 340,000 tested, 0.49% active; activity change, % (no concentration beside the values); AlphaScreen GST-E1A/His-CtBP binding, 1536-well; active compounds read low; in the data active = activity change below about -65%; inconclusive = mostly about -30% to -63%; also: % is scaled to controls: 0 for no effect and ±100 for the full control effect
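Steps: dispense buffer (Tris pH 8.0, NaCl 300 mM, TCEP 1 mM, BSA, Tween 20); add 5X protein mix (GST-E1A, His-CtBP, 125 nM each); pin 23 nL compound; 2 h at 37 °C, dark; add 5X beads (50 ug/mL); 1 h; read.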
MBNL1 CUG block: MBNL1-poly(CUG) RNA binding inhibition. Q9NR56. TR-FRET MBNL1-His/biotin-(CUG)12 binding, 665/545 ratio. Potency, µM (highest dose often 57.5 µM), inactives show top-dose activity change, negative = inhibition, usual class: inhibitors. 280,000 tested, 0.036% active; active = well fitted inhibition curve with a large enough effect in the signal ratio, with a control signal flat, not every such curve was filed as active; inconclusive = small, poorly fitted or top-dose-only effect, or effect the other way, or a change in a side signal; inactive = no such curve, though single readings can be large or run the other way; the % refers to the signal ratio; also: potency is read from the fitted curve at half-maximal effect; % is scaled to controls: 0 for no effect and ±100 for the full control effect
Target sequence (Q9NR56 whole entry, looked up): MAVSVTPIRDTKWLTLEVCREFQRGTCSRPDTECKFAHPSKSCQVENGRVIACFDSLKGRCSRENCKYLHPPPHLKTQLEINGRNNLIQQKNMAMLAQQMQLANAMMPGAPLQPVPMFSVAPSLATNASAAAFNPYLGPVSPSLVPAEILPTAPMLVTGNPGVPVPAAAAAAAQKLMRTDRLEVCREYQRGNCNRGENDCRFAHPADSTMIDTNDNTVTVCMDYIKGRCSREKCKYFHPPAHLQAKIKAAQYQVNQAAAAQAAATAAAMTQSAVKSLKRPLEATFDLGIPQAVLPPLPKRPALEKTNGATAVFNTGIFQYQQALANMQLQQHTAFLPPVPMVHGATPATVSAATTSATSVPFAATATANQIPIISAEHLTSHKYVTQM
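TR-FRET between His-tagged MBNL1 and biotin-(CUG)12 RNA, detected with Tb anti-His antibody (0.055 ng/ul) and streptavidin-XL665 (5 nM), 60 min at room temperature. Compounds titrated 92 nM to 58 uM; 665/545 nm ratio normalized to buffer and complex controls.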
RORgamma inh: inhibitors of mouse ROR gamma transcriptional activity | Drosophila S2 Gal4-RORgamma UAS-luciferase reporter, 20 h | 310,000 tested, 5.4% active | AID 2551 | Potency, µM (highest dose often 53.6 µM), without a hit: at the top dose activity change, negative = inhibition, hits mostly inhibitors; also: potency is read from the fitted curve at half-maximal effect; % is scaled to controls: 0 for no effect and ±100 for the full control effect; nearly all actives have a fitted effect of over 60% in size
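Drosophila Schneider cells stably carrying a metallothionein-driven Gal4 DBD–ROR gamma fusion and a UAS-Photinus luciferase reporter were exposed to compound for 1 hr, then induced with copper sulfate (700 uM final) for 20 hr at ambient temperature before luminescence reading.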
CBFb-RUNX1 inh: blocks binding between human CBF-beta and RUNX1 | Potency, µM (series often up to 59.8 µM), inactives show at the highest dose activity, negative = inhibition, hits mostly inhibitors | AlphaScreen CBFb-His/RUNX1-biotin binding, biochemical | Q01196+Q13951 | 230,000 tested, under 10 active; also: % of control where 0% means no effect
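Room-temperature protein-protein interaction test with 30 nM each of His-tagged CBF-beta and biotinylated RUNX1, 15 min with compound, then 90 min with nickel plus streptavidin beads. Signal read in AlphaScreen mode.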
VP16 counter: Gal4-VP16 reporter inhibition counter-screen. Drosophila S2 Gal4-VP16 UAS-luciferase, luminescence, 20 h. Potency, µM (titrated, usually from 53.6 µM), for the others: at the highest dose activity, negative = inhibition, most hits filed as inhibitors. 310,000 tested, 3.5% active;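 also: Gal4-VP16 expression switched on by copper sulfate through the metallothionein promoter; potency is read from the fitted curve at half-maximal effect; % is scaled to controls: 0 for no effect and ±100 for the full control effect; nearly all actives have a fitted effect of over 50% in size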
Six1-Eya2 blk: inhibitors of human Six1/Eya2 interaction; Q15475+O00167; AlphaScreen GST-Six1/His-Eya2 binding, biochemical; active compounds read low; activity change, % (concentration not given with the values); 360,000 tested, 0.56% active; AID 651725; in the data active = activity change below about -65%; inconclusive = mostly about -30% to -63%; also: % is scaled to controls: 0 for no effect and ±100 for the full control effect
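AlphaScreen luminescence read after one hour at 37 °C in darkness. Pin-transferred compounds met GST-Six1 and His-Eya2 protein (5X stock 250 nM/500 nM) plus glutathione donor and Ni-chelate acceptor beads (5X, 50 ug/mL).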
Numbers without * were called inactive; ? = inconclusive; / = no result given; [ ] = dose if it differs, or a comment. Unless noted, calls follow the shape of the dose curve; as a rule, active = well fitted curve in the direction sought with a large enough effect; inconclusive = small, poorly fitted or top-dose-only effect, or another doubt; inactive = no such curve, though single readings can be large; an effect the other way counts as inactive or inconclusive.

SMILES	CtBP-E1A inh	MBNL1 CUG block	RORgamma inh	CBFb-RUNX1 inh	VP16 counter	Six1-Eya2 blk
CC1=C(C)CS(=O)N(S(=O)(=O)c2ccccc2)C1 (configuration not stated)	10.2	-4.2%	8.91µM*	5.0%	11.2µM*	4.2
CCOc1ccc(NC(=O)c2c3c(nc4ccccc24)CCC3)cc1	-2.5	-8.1%	-1.0%	0.9%	-16.5%	-7.2
CSCCC(NC(=O)c1ccccc1Cl)C(=O)NCC(c1cccs1)N(C)C (configuration not stated)	-1.1	/	/	/	/	4.7
COc1ccc(OCc2nnc(SCC(=O)Nc3ccc(C)cc3)o2)cc1	-2.8	-7.6%	-12.5%	/	-0.9%	2.8
O=C(N/N=C/c1ccc(N2CCOCC2)s1)c1ccccc1Br	3.5	/	11.2µM*	22.5%	-7.3%	9.5
CCOC(=O)c1c(-c2ccc(C)o2)csc1NC(=O)COC(=O)c1cccs1	5.2	111.8%	?	5.1%	20µM*	-2.4
CCCCn1nnc(NC(=S)NC(=O)c2ccc(OCC)c([N+](=O)[O-])c2)n1	-5.0	?	2.82µM*	/	2.51µM*	-1.8
Cc1ccc(CNC(=S)NC2CCC(C(C)(C)C)CC2)cc1 (configuration not stated)	-1.5	-0.8%	2.82µM*	/	5.01µM*	-5.4
COc1ccc(NC(=S)NNC(=O)OC(C)(C)C)cc1OC	40.7	-6.8%	-40.2%	8.0%	-2.7%	2.6
S=C(NCc1ccc(Cl)cc1)Nc1ccc(Cl)cc1Cl	11.0	-7.9%	11.2µM*	0.8%	11.2µM*	12.4
COc1cc(/C=C/C(=O)c2ccc3c(c2)OCCO3)cc(OC)c1OC	-0.3	4.6%	?	/	?	-5.0
COc1ccc(NC(=S)NCCc2ccc(Cl)cc2)c(OC)c1	-11.5	-6.5%	4.47µM*	-3.1%	11.2µM*	-11.8
CCN(CC)C(=S)SCC(=O)Nc1nc(=O)c2ccccc2s1	0.0	1.5%	?	5.9%	11.2µM*	-11.9
Cc1ccc(Cn2ncc3c(NN)ncnc32)cc1	1.1	-1.4%	12.6µM*	/	?	-22.9
O=c1[nH]c2ccc(NC(=S)Nc3ccc(F)cc3)cc2[nH]1	-9.0	/	-63.8%	2.3%	-1.3%	-1.3
Cc1ccc(OCC(=O)Nc2ccc(NC(=O)c3ccccc3)cc2)cc1C	-8.7	2.1%	-0.7%	/	6.9%	-2.0
S=C(NCc1ccccc1)N1CCn2cccc2C1c1ccncc1 (configuration not stated)	-0.8	/	3.98µM*	-4.0%	0.0%	1.5
CCOC(=O)N1CCN(C(=O)c2oc3ccc(S(=O)(=O)N(CC)CC)cc3c2C)CC1	4.9	-4.6%	-13.7%	/	-3.1%	5.4
Cc1cc(Br)cn2c(Cc3ccccc3)c(-c3ccc(C#N)cc3)nc12	-2.4	/	/	/	/	5.1
N#Cc1c(NC(=O)c2ccccc2)sc2c1CCCCC2	-5.2	23.1%	?	-8.2%	?	12.3
CN1/C(=C/C=N/NC(=O)c2ccc([N+](=O)[O-])cc2)C(C)(C)c2ccccc21	13.1	?	1.78µM*	?	2.24µM*	1.5
CC1(C)Cc2nc3[nH]c(=S)[nH]c(=O)c3cc2CO1	3.1	/	-3.2%	7.0%	3.0%	6.4
Cc1cc(NC(=O)C2CCCCC2)n(-c2nc3ccccc3[nH]2)n1	0.8	1.3%	1.58µM*	1.8%	1.41µM*	2.2
Nc1c(C(=O)NC2CCCCC2)c2nc3ccccc3nc2n1/N=C/c1ccco1	/	-13.7%	12.6µM*	8.2%	?	/
CC(Oc1ccccc1Cl)C(=O)Nc1ccccc1C(=O)N1CCOCC1 (configuration not stated)	9.6	7.2%	-23.4%	/	3.7%	-5.6
SMILES	CtBP-E1A inh	MBNL1 CUG block	RORgamma inh	CBFb-RUNX1 inh	VP16 counter	Six1-Eya2 blk
Clc1ccc(-c2nnc(Sc3nc4ccccc4o3)c3ccccc23)cc1	-3.2	-6.4%	6.31µM*	-9.3%	?	-8.8
CC(C)(C)c1nnc(SCC(=O)Nc2ccc(N3CCCCC3)cc2)n1N	?	/	/	/	/	-14.0
CC1CCCCN1S(=O)(=O)c1ccc(C(=O)Nc2nnc(-c3ccncc3)o2)cc1 (configuration not stated)	-9.6	6.0%	5.8%	?	7.5%	-4.0
Cc1ccc(NC(=S)NCCN(C2CCCCC2)C2CCCC2)cc1C	-12.9	-4.9%	5.01µM*	8.0%	-1.0%[10 µM]	-20.7
Cc1c(N=Nc2c(-c3ccc([N+](=O)[O-])cc3)[nH]n(C(N)=S)c2=O)cccc1[N+](=O)[O-]	-3.8	2.6%	0.708µM*	-11.3%	?	-14.3
C=CCn1c(O)c(C2=c3ccccc3=NC2=O)s/c1=N/c1nccs1	-2.5	-2.3%	-34.4%	-1.1%	-6.6%	-13.5
Nc1nc(-c2ccccc2)cs1	12.5	-3.1%	8.2%	3.9%[21.7 µM]	6.1%	0.3
O=C(C[C@H]1C[C@@H]2c3cc(NC(=O)c4ccc5c(c4)OCO5)ccc3O[C@@H]2[C@H](CO)O1)NCc1cc(F)ccc1F	-67.3*	/	/	/	/	-69.6*
O=C(Nc1cccc(-c2cccc(Cl)c2)c1)C1CCN(Cc2ccc(CO)o2)CC1	-1.3	-0.8%	-25.1%	/	-14.0%	-2.9
Cc1cc(-n2c(=S)sc3c(=O)n(-c4ccc(F)cc4)c(SCC(=O)O)nc32)ccc1Cl	-29.1	18.5%	24.5%	/	-5.1%	-21.6
CSCCC(NC(=O)c1ccccc1Cl)C(=O)Nc1ccncc1 (configuration not stated)	9.3	/	/	/	/	-7.3
CN(C)S(=O)(=O)c1cc(NC(=O)COC(=O)c2nc(Cl)ccc2Cl)ccc1Cl	-8.5	/	/	/	/	-6.2
COc1ccccc1NC1=C(C)C(=O)CC1	-1.8	-7.9%	12.6µM*	10.0%	-4.1%	0.2
Cc1c(CCC(=O)NCCCn2ccnc2)c(=O)oc2cc3oc4c(c3cc12)CCCC4	5.1	-13.0%	1.26µM*	/	15.8µM*	-21.2
CNC(=S)N1N=C(c2ccc(C)cc2)CC1c1cc(OC)ccc1OC (configuration not stated)	?	32.9%	12.6µM*	-27.0%	-21.6%	?
CC(/C=C1\SC(=O)N(CCCC(=O)O)C1=O)=C\c1ccccc1	-4.1	?	0.1µM*	1.2%	0.316µM*	-6.5
O=C(O)c1ccc(Nc2nc3c(s2)CCCC3)cc1	6.5	0.4%	1.26µM*	-0.8%	3.55µM*	-1.3
Cn1c(C(C#N)C(=O)c2ccco2)nc2ccccc21 (configuration not stated)	-11.2	9.7%	?	-0.8%	6.31µM*	-10.9
CCc1ccc(OCc2n[nH]c(=S)n2Cc2ccccc2)cc1	-8.3	1.9%	-1.8%	4.4%	-2.3%	-1.3
